Results published in PubChem BioAssay AID1159580 (chemical genetic matrix, 2015).
Where “and” joins values, the source holds several entries; their conditions need not be identical. Identical values can stand only once. About 2,000 (36%) of roughly 5,500 compounds were called active. Roughly 18% stayed inconclusive and do not appear here. The list shows a part of the results. Unmarked numbers belong to inactive results. Cut-off read from the data, not from the text of the source: active = normalized growth mostly below about 0.91 (no sharp cut-off); inconclusive = no clear call, values can overlap the other calls; inactive = mostly above about 0.92.

Experiment: chemical genetic growth profiling, strain panel (AID 1159580);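 note: tested at 20 µM; growth read once vehicle control cultures reached saturation at 30 °C; 1 = growth at the plate median or of vehicle wells; lower values mean less growth of the strain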
Conditions: growth OD

SMILES: Cn1c(=O)c2c(ncn2C)n(C)c1=O
- normalized growth (S. cerevisiae deletion strains, locus YJR043C, strain POL32, active compounds read low): 1.02
- normalized growth (S. cerevisiae deletion strains, locus YJR066W, strain TOR1, active compounds read low): 0.97
- normalized growth (S. cerevisiae deletion strains, locus YJR075W, strain HOC1, active compounds read low): 1
- normalized growth (S. cerevisiae deletion strains, locus YKL009W, strain mrt4, active compounds read low): 1.03
- normalized growth (S. cerevisiae deletion strains, locus YKL068W, active compounds read low): 1.01
- normalized growth (S. cerevisiae deletion strains, locus YKL085W, strain MDH1 (second series), active compounds read low): 0.991
- normalized growth (S. cerevisiae deletion strains, locus YKL085W, strain MDH1, active compounds read low): 0.991
- normalized growth (S. cerevisiae deletion strains, locus YKL160W, strain elf1, active compounds read low): 1.02
- normalized growth (S. cerevisiae deletion strains, locus YKR001C, strain vps1, active compounds read low): 1
- normalized growth (S. cerevisiae deletion strains, locus YKR026C, strain gcn3, active compounds read low): 0.965
- normalized growth (S. cerevisiae deletion strains, locus YKR091W, strain srl3, active compounds read low): 0.969
- normalized growth (S. cerevisiae deletion strains, locus YLL001W, strain dnm1, active compounds read low): 0.932
- normalized growth (S. cerevisiae deletion strains, locus YLL026W, active compounds read low): 0.962
- normalized growth (S. cerevisiae deletion strains, locus YLL041C, strain sdh2, active compounds read low): 0.976
- normalized growth (S. cerevisiae deletion strains, locus YLR027C, strain aat2, active compounds read low): 0.976
- normalized growth (S. cerevisiae deletion strains, locus YLR039C, strain RIC1, active compounds read low): 0.989
- normalized growth (S. cerevisiae deletion strains, locus YLR058C, strain SHM2, active compounds read low): 1
- normalized growth (S. cerevisiae deletion strains, locus YLR102C, strain apc9, active compounds read low): 1.01
- normalized growth (S. cerevisiae deletion strains, locus YLR113W, strain HOG1, active compounds read low): 1.04
- normalized growth (S. cerevisiae deletion strains, locus YLR221C, strain rsa3, active compounds read low): 0.89 (active)
- normalized growth (S. cerevisiae deletion strains, locus YLR258W, strain gsy2, active compounds read low): 0.976
- normalized growth (S. cerevisiae deletion strains, locus YLR262C, strain YPT6 (second series), active compounds read low): 0.996
- normalized growth (S. cerevisiae deletion strains, locus YLR262C, strain YPT6, active compounds read low): 0.988
- normalized growth (S. cerevisiae deletion strains, locus YLR268W, strain sec22, active compounds read low): 1.03
- normalized growth (S. cerevisiae deletion strains, locus YLR320W, strain mms22, active compounds read low): 0.987
- normalized growth (S. cerevisiae deletion strains, locus YLR330W, strain CHS5, active compounds read low): 0.999
- normalized growth (S. cerevisiae deletion strains, locus YLR342W, strain FKS1 (second series), active compounds read low): 1.03
- normalized growth (S. cerevisiae deletion strains, locus YLR342W, strain FKS1, active compounds read low): 0.983
- normalized growth (S. cerevisiae deletion strains, locus YLR357W, strain rsc2, active compounds read low): 0.98
- normalized growth (S. cerevisiae deletion strains, locus YLR370C, strain arc18, active compounds read low): 0.936
- normalized growth (S. cerevisiae deletion strains, locus YLR371W, strain rom2, active compounds read low): 0.989
- normalized growth (S. cerevisiae deletion strains, locus YLR384C, strain iki3, active compounds read low): 0.97
- normalized growth (S. cerevisiae deletion strains, locus YLR418C, strain cdc73, active compounds read low): 0.947
- normalized growth (S. cerevisiae deletion strains, locus YML016C, strain PPZ1, active compounds read low): 0.995
- normalized growth (S. cerevisiae deletion strains, locus YML032C, strain rad52, active compounds read low): 1.01
- normalized growth (S. cerevisiae deletion strains, locus YML120C, strain ndi1, active compounds read low): 0.926
- normalized growth (S. cerevisiae deletion strains, locus YML124C, strain tub3, active compounds read low): 1
- normalized growth (S. cerevisiae deletion strains, locus YMR058W, strain fet3, active compounds read low): 0.96
- normalized growth (S. cerevisiae deletion strains, locus YMR078C, strain ctf18, active compounds read low): 0.995
- normalized growth (S. cerevisiae deletion strains, locus YMR125W, strain sto1, active compounds read low): 0.954
- normalized growth (S. cerevisiae deletion strains, locus YMR129W, active compounds read low): 0.988
- normalized growth (S. cerevisiae deletion strains, locus YMR205C, strain PFK2, active compounds read low): 0.991
- normalized growth (S. cerevisiae deletion strains, locus YMR223W, strain ubp8, active compounds read low): 1
- normalized growth (S. cerevisiae deletion strains, locus YMR231W, strain pep5, active compounds read low): 0.987
- normalized growth (S. cerevisiae deletion strains, locus YMR307W, strain GAS1, active compounds read low): 0.974 and 0.988
- normalized growth (S. cerevisiae deletion strains, locus YNL067W, strain RPL9B, active compounds read low): 1
- normalized growth (S. cerevisiae deletion strains, locus YNL071W, strain lat1, active compounds read low): 0.995
- normalized growth (S. cerevisiae deletion strains, locus YNL128W, strain TEP1, active compounds read low): 0.997
- normalized growth (S. cerevisiae deletion strains, locus YNL175C, strain NOP13, active compounds read low): 1.02
- normalized growth (S. cerevisiae deletion strains, locus YNL183C, strain NPR1, active compounds read low): 0.987
- normalized growth (S. cerevisiae deletion strains, locus YNL197C, strain WHI3, active compounds read low): 1.12
- normalized growth (S. cerevisiae deletion strains, locus YNL209W, strain ssb2, active compounds read low): 0.959
- normalized growth (S. cerevisiae deletion strains, locus YNL224C, strain SQS1, active compounds read low): 1.01
- normalized growth (S. cerevisiae deletion strains, locus YNL233W, strain BNI4, active compounds read low): 0.984
- normalized growth (S. cerevisiae deletion strains, locus YNL248C, strain rpa49, active compounds read low): 1.03
- normalized growth (S. cerevisiae deletion strains, locus YNL250W, strain rad50, active compounds read low): 1.01
- normalized growth (S. cerevisiae deletion strains, locus YNL271C, strain bni1, active compounds read low): 1.01
- normalized growth (S. cerevisiae deletion strains, locus YNL298W, strain CLA4, active compounds read low): 1.01
- normalized growth (S. cerevisiae deletion strains, locus YNL307C, strain MCK1, active compounds read low): 1
- normalized growth (S. cerevisiae deletion strains, locus YNL322C, strain KRE1 (second series), active compounds read low): 0.963
- normalized growth (S. cerevisiae deletion strains, locus YNL322C, strain KRE1, active compounds read low): 0.995
- normalized growth (S. cerevisiae deletion strains, locus YNR049C, strain mso1, active compounds read low): 0.956
- normalized growth (S. cerevisiae deletion strains, locus YNR052C, strain pop2, active compounds read low): 1
- normalized growth (S. cerevisiae deletion strains, locus YOL006C, strain TOP1, active compounds read low): 1.04
- normalized growth (S. cerevisiae deletion strains, locus YOL012C, strain htz1): 0.798
- normalized growth (S. cerevisiae deletion strains, locus YOL147C, strain pex11, active compounds read low): 0.998
- normalized growth (S. cerevisiae deletion strains, locus YOR001W, strain rrp6, active compounds read low): 0.979
- normalized growth (S. cerevisiae deletion strains, locus YOR061W, strain CKA2, active compounds read low): 1.01
- normalized growth (S. cerevisiae deletion strains, locus YOR069W, strain VPS5, active compounds read low): 1
- normalized growth (S. cerevisiae deletion strains, locus YOR070C, strain gyp1, active compounds read low): 0.993
- normalized growth (S. cerevisiae deletion strains, locus YOR080W, strain dia2, active compounds read low): 0.956
- normalized growth (S. cerevisiae deletion strains, locus YOR083W, strain WHI5 (second series), active compounds read low): 1.02
- normalized growth (S. cerevisiae deletion strains, locus YOR083W, strain WHI5, active compounds read low): 1.01
- normalized growth (S. cerevisiae deletion strains, locus YOR106W, strain vam3, active compounds read low): 0.969
- normalized growth (S. cerevisiae deletion strains, locus YOR136W, strain idh2, active compounds read low): 1.01
- normalized growth (S. cerevisiae deletion strains, locus YOR144C, strain elg1, active compounds read low): 1
- normalized growth (S. cerevisiae deletion strains, locus YOR184W, strain ser1, active compounds read low): 1.01
- normalized growth (S. cerevisiae deletion strains, locus YOR231W, strain MKK1, active compounds read low): 1.04
- normalized growth (S. cerevisiae deletion strains, locus YOR265W, strain rbl2, active compounds read low): 0.963
- normalized growth (S. cerevisiae deletion strains, locus YOR270C, strain vph1, active compounds read low): 0.988
- normalized growth (S. cerevisiae deletion strains, locus YOR290C, strain snf2, active compounds read low): 0.952
- normalized growth (S. cerevisiae deletion strains, locus YOR316C, strain cot1, active compounds read low): 1.01
- normalized growth (S. cerevisiae deletion strains, locus YPL051W, strain arl3, active compounds read low): 0.949
- normalized growth (S. cerevisiae deletion strains, locus YPL055C, strain LGE1, active compounds read low): 0.998
- normalized growth (S. cerevisiae deletion strains, locus YPL078C, strain atp4, active compounds read low): 1.02
- normalized growth (S. cerevisiae deletion strains, locus YPL106C, strain sse1, active compounds read low): 0.929
- normalized growth (S. cerevisiae deletion strains, locus YPL240C, strain hsp82, active compounds read low): 0.974
- normalized growth (S. cerevisiae deletion strains, locus YPL241C, strain CIN2, active compounds read low): 0.998 and 1.01
- normalized growth (S. cerevisiae deletion strains, locus YPL256C, strain CLN2, active compounds read low): 1.09
- normalized growth (S. cerevisiae deletion strains, locus YPR119W, strain clb2, active compounds read low): 0.996
- normalized growth (S. cerevisiae deletion strains, locus YPR141C, strain kar3, active compounds read low): 0.992
- normalized growth (S. cerevisiae deletion strains, locus YPR163C, strain tif3, active compounds read low): 0.991
- normalized growth (S. cerevisiae deletion strains, locus YPR167C, strain met16, active compounds read low): 1
- normalized growth (S. cerevisiae deletion strains, strain wtn01, active compounds read low): 1.04
- normalized growth (S. cerevisiae strains, strain wild type, active compounds read low): 1
